Assay outcomes (PubChem)
p53ts 32C tox = qHTS Screen for Compounds that Selectively Target Cancer Cells with p53 Mutations: Cytotoxicity of p53ts Cells at the Permissive Temperature; Potency, µM (doses to about 46.1 µM), for the others: at the top dose activity change, negative = cytotoxicity, actives largely listed as cytotoxic; 130,000 tested, 0.93% active; H1299-p53A138V at 32C, ATP luminescence viability, 24 h;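 note: 0% = DMSO and -100% = full killing by reference compound; nearly all actives have a fitted effect of over 55% in size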
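Viability by ATPlite luminescence after 24 h compound treatment (up to 46 uM) at the permissive 32C. Cells are H1299 carrying p53 A138V. Scale runs from DMSO basal to 100 uM tamoxifen as full kill; AC50 from Hill fits.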
p53ts 39C kill = qHTS Screen for Compounds that Selectively Target Cancer Cells with p53 Mutations: Cytotoxicity of p53ts Cells at the Nonpermissive Temperature; H1299-p53A138V viability at 39C, ATP luminescence, 24 h; Potency, µM (titrated, usually from 46.1 µM), inactives show at the top dose activity change, negative = cell killing, actives largely listed as cytotoxic; 130,000 tested, 1.5% active; note: % is set by controls: 0 for no effect and ±100 for the full control effect; nearly all actives have a fitted effect of over 55% in size
Peg3 imprint = qHTS Assay for Compounds that Induce Erasure of Genomic Imprints | mouse ES Peg3-LacZ reporter, beta-gal luminescence, 40 h | Potency, µM (titrated, usually from 60.7 µM), inactives show at the top dose activity change, positive = activation, actives largely listed as activators | 110,000 tested, 0.02% active
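Readout: BetaGlo luminescence (5 min, room temp) for LacZ from the normally silent maternal Peg3 allele in female Peg3LacZ-Neo ES cells. Cells 300/well, 40 h, 37C, 5% CO2. Data normalized per plate to negative controls.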
An asterisk follows results filed as active; u = inconclusive; x = no result shown; [ ] = remark or other dose. Only some compounds are listed: those with a hit (about 1.6% of all), similar ones and a draw of the others. Calls come from the whole dose curve; as a rule, active = well fitted curve in the direction sought with a large enough effect; inconclusive = small, poorly fitted or top-dose-only effect, or another doubt; inactive = no such curve, though single readings can be large; an effect the other way counts as inactive or inconclusive. Potency is the fitted concentration of half-maximal effect.

SMILES	p53ts 32C tox	p53ts 39C kill	Peg3 imprint
CSc1ccc(Nc2nn(-c3ccc(OC(F)(F)F)cc3)nc2C(C)=O)cc1	-12%	-16%	-14%[10.9 µM]
CCCn1c(=N)n(CC(O)COc2cccc(C)c2)c2ccccc21 (centres undefined)	-14%	-23%	-17%
Oc1ccccc1-c1cc(-c2ccc3c(c2)OCCO3)n[nH]1	13µM*	u	-86%
CCc1cccc(-n2nnc(-c3nsc(NC(=O)c4cccs4)n3)c2C)c1	-19%	10µM*	-20%[10.9 µM]
COc1ccc(CNC(=O)c2cnc3sc4cc(OC)ccc4n3c2=O)cc1	-6%	-18%	-9%[10.9 µM]
Cc1ccc(-c2cn3cccnc3n2)cc1NC(=O)Nc1ccc(F)cc1	-10%	33%	4%[10.9 µM]
CN(C(=O)c1cccc(Nc2ccc(-c3ccc4c(c3)OCCO4)nn2)c1)C1CCCCC1	13µM*	11µM*	x
Cc1cccc(N2CCN(C(=O)c3cc4ccc5cccnc5c4[nH]3)CC2C)c1 (centres undefined)	-5%	u	14%[10.9 µM]
CCOC(=O)Nc1nnc(-c2ccccc2OC)s1	-11%	-8%	0%
CC(C)(C)C(=O)Nc1ccc(-c2nc3ccc(NC(=O)C(C)(C)C)cc3[nH]2)cc1	7.9µM*	u	-13%[10.9 µM]
[ClH+][Cu][ClH+].[Cu].[OH2+]c1ccc2ccccc2c1CN1CCCCC1.[OH2+]c1ccc2ccccc2c1CN1CCCCC1	x	x	-13%[10.9 µM]
COc1ccc(C(=O)N2CCC3(CC2)CCN(c2ccncc2)CC3)cc1	4%	-6%	x
O=C(O)c1cc(-c2ccc3c(c2)OCO3)nc2ccccc12	u	u	-47%
CC(C)(C)c1ccc(Oc2ccc(NC(=O)CCC(=O)OCC(=O)c3ccccc3)cc2)cc1	-11%	-26%	-7%[10.9 µM]
COc1cc(-c2nc3ccc(Cl)cn3c2Nc2ccc3c(c2)OCO3)ccc1O	-24%	u	8%[10.9 µM]
CCOC(=O)c1c(C)[nH]c(C)c1S(=O)(=O)N1CCCC(C(=O)N2CCN(c3ccccc3F)CC2)C1 (centres undefined)	7%	-2%	-8%[10.9 µM]
Cc1ccc(-n2nc(C)c3c(C)cc(=O)n(CC(=O)Nc4ccc(Br)cc4F)c32)cc1	2%	-23%	-6%[10.9 µM]
CCOCCCNC(=O)c1cc2c(-c3ccc(Cl)cc3)nn(C)c2s1	0%	-14%	-17%
Cc1ccccc1OCCCn1c(CCNC(=O)C2CCCCC2)nc2ccccc21	-11%	16µM*	-9%[10.9 µM]
c1ccc(-c2noc(-c3cccnc3NCc3ccco3)n2)cc1	-7%	-23%	-13%[10.9 µM]
Cc1cccc(OCCCCn2c(C3CC(=O)N(c4ccccc4Cl)C3)nc3ccccc32)c1 (centres undefined)	u	16µM*	-3%[10.9 µM]
Cc1ccc(CS(=O)(=O)c2ncc(Cl)c(C(=O)Nc3nc4ccc(C)cc4s3)n2)cc1	16µM*	13µM*	-26%[10.9 µM]
Cc1ccccc1C(=O)N1CCC(N2CCN(Cc3ccc(F)cc3)C(=O)C2=O)CC1	10%	15%	-10%[10.9 µM]
CCC(=O)Nc1ccc2oc(-c3cccc(C)c3)nc2c1	13µM*	u	-91%
COc1cc(Cl)c(C)cc1NC(=O)c1ccc2c(Cl)c3c(nc2c1)CCC3	-10%	-11%	u
SMILES	p53ts 32C tox	p53ts 39C kill	Peg3 imprint
COc1ccc(C(=O)Nc2nnc(C(C)C)s2)cc1OC	-6%	5%	4%[10.9 µM]
Cc1ccc(Sc2ccc(N3CCC(C(=O)Nc4cc(C)cc(C)c4)CC3)nn2)cc1	u	13µM*	-1%[10.9 µM]
COc1cccc(O)c1O	5µM*	6.3µM*	-59%
COc1ccc2nc(SCC(O)c3cccc(Br)c3)[nH]c2c1 (centres undefined)	2%	-23%	6%[10.9 µM]
O=C(O)CSc1ccc2ccccc2n1	-2%	-1%	x
Cc1ccccc1C(=O)Nc1nc2c(s1)CC(C(C)(C)C)CC2 (centres undefined)	-11%	22%	6%[10.9 µM]
Cc1cc(C)cc(NS(=O)(=O)c2ccc3[nH]cc(C(=O)NCc4ccccc4Cl)c(=O)c3c2)c1	19%	-8%	-16%[10.9 µM]
COc1cccc2sc(N3CCN(c4nc5ccccc5s4)CC3)nc12	-5%	4%	-4%
COc1ccccc1-c1nnc(SCC(=O)Nc2ccccc2F)o1	-19%	-1%	-43%[10.9 µM]
COc1ccc(NC(=O)c2cccs2)cc1OC	-21%	-14%	-25%
COc1ccc(CNC(=O)Cc2c(C)c3c(cc(C)c4c(C)coc43)oc2=O)cc1	4%	-19%	-7%[10.9 µM]
O=C(Nc1ccc2c(c1)nc1n2CCSC1)c1ccccc1	3.2µM*	6.3µM*	-74%
COc1ccc2cc(-c3nc4ccc(C(=O)O)cc4[nH]3)c(=O)oc2c1	1.6µM*	2.5µM*	-91%[10.9 µM]
COc1ccc2nc(-c3cccc(N)c3)[nH]c2c1	7.9µM*	16µM*	x
O=C(Nc1ccc(F)cc1)c1csc2c1CCCCC2	16µM*	u	-7%[10.9 µM]
O=c1oc2ccccc2c(N2CCN(c3ccccc3F)CC2)c1CN1CCCC1	-5%	8%	-9%[10.9 µM]
Cc1ccc(C)c(NC(=O)CSc2c(C)cnc3c2c(=O)n(C)c(=O)n3C)c1	-1%	16%	4%[10.9 µM]
N#CC1=C(N)SC(N)=C(C#N)C1c1ccnc2ccccc12	37%	24%	-16%
C=C1C(=O)C=C2CN(C(=O)c3ccccc3)[C@@](Cc3ccc(F)cc3)(C(=O)OC)[C@@H]12	3.2µM*	3.2µM*	-34%
Cc1cccc(Cn2ccn(Cc3ccc(Cl)cc3)c(=O)c2=O)c1	u	32µM*	8%[10.9 µM]
CN1CCN(c2ncc3nc(CCc4ccccc4)c(=O)n(CCC#N)c3n2)CC1	-14%	-5%	x
O=C(Nc1ccc(F)cc1F)c1noc2c1CCC2	-25%	-23%	-65%
O=C(Nc1ccc(CN2CCOCC2)cc1)c1cc2ccccc2o1	10µM*	10µM*	-3%
Cc1cc(=O)[nH]c2nnc(SCC(=O)Nc3cc(C(F)(F)F)ccc3Cl)n12	-6%	-4%	-11%[10.9 µM]
COc1cc(C2c3c(-c4ccccc4O)n[nH]c3C(=O)N2CCO)ccc1OCC(C)C (centres undefined)	3%	-21%	7%[10.9 µM]
SMILES	p53ts 32C tox	p53ts 39C kill	Peg3 imprint
Cc1ccc(NC(=O)C(=O)c2cc(C)n(-c3ccc(F)cc3)c2C)cc1C	9%	-12%	23%[10.9 µM]
CCC(C(=O)NCc1ccccc1Cl)n1c(=O)c2cccn2c2ccccc21 (centres undefined)	-4%	12%	-15%[10.9 µM]
CCCN(CCC)C(=O)c1c[nH]c2ccc(S(=O)(=O)N(C)c3ccc(OCC)cc3)cc2c1=O	9%	16%	-8%[10.9 µM]
CCOc1cccc2c1OC(c1cc(OC)c(OC)c(OC)c1)N1N=C(c3ccc(C)o3)CC21 (centres undefined)	11µM*	u	x
Cc1oc2ccc(O)c(CN3CCCC(C)C3)c2c1C(=O)Nc1ccccc1 (centres undefined)	-3%	-14%	-2%[10.9 µM]
CCc1ccc(OCCCSc2nc(-c3ccc(C(C)(C)C)cc3)nc3cc(=O)[nH]n23)cc1	-27%	u	-13%[10.9 µM]
